Where “and” joins values, the source holds several entries; their conditions need not be identical. Equal values may be shown once. In all, about 5,500 compounds went through this assay and about 2,000 (36%) were called active. About 18% were inconclusive and are not listed. Rule as the data show it: active = normalized growth mostly below about 0.91 (no sharp cut-off); inconclusive = no clear call, values can overlap the other calls; inactive = mostly above about 0.92. Some of the results follow.
Experiment: chemical genetic growth profiling, strain panel (AID 1159580);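 also: tested at 20 µM; growth read once vehicle control cultures reached saturation at 30 °C; 1 = growth at the plate median or of vehicle wells; lower values mean less growth of the strain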
Conditions: growth OD

Measured: normalized growth

CN1CCN2c3ccccc3Cc3ccccc3C2C1 (stereo unspecified)
inactive: S. cerevisiae deletion strains, locus YJR075W, strain HOC1, active compounds read low 1 and 0.97 | S. cerevisiae deletion strains, locus YKL009W, strain mrt4, active compounds read low 0.999 | S. cerevisiae deletion strains, locus YKL068W, active compounds read low 0.991 | S. cerevisiae deletion strains, locus YKL085W, strain MDH1 (second series), active compounds read low 0.987 | S. cerevisiae deletion strains, locus YKL085W, strain MDH1, active compounds read low 0.987 | S. cerevisiae deletion strains, locus YKL160W, strain elf1, active compounds read low 0.989 | S. cerevisiae deletion strains, locus YKL190W, strain CNB1, active compounds read low 1.02 | S. cerevisiae deletion strains, locus YKR001C, strain vps1, active compounds read low 0.976 | S. cerevisiae deletion strains, locus YKR026C, strain gcn3, active compounds read low 1 | S. cerevisiae deletion strains, locus YKR091W, strain srl3, active compounds read low 1.01 | S. cerevisiae deletion strains, locus YLL001W, strain dnm1, active compounds read low 0.982 | S. cerevisiae deletion strains, locus YLL026W, active compounds read low 0.997 | S. cerevisiae deletion strains, locus YLL041C, strain sdh2, active compounds read low 1 | S. cerevisiae deletion strains, locus YLR027C, strain aat2, active compounds read low 1 | S. cerevisiae deletion strains, locus YLR039C, strain RIC1, active compounds read low 1.03 | S. cerevisiae deletion strains, locus YLR058C, strain SHM2, active compounds read low 1.01 | S. cerevisiae deletion strains, locus YLR102C, strain apc9, active compounds read low 0.994 | S. cerevisiae deletion strains, locus YLR113W, strain HOG1, active compounds read low 0.996 | S. cerevisiae deletion strains, locus YLR221C, strain rsa3, active compounds read low 0.993 | S. cerevisiae deletion strains, locus YLR258W, strain gsy2, active compounds read low 0.987 | S. cerevisiae deletion strains, locus YLR262C, strain YPT6 (second series), active compounds read low 0.991 | S. cerevisiae deletion strains, locus YLR262C, strain YPT6, active compounds read low 1.05 | S. cerevisiae deletion strains, locus YLR268W, strain sec22, active compounds read low 0.974 | S. cerevisiae deletion strains, locus YLR320W, strain mms22, active compounds read low 0.985 | S. cerevisiae deletion strains, locus YLR330W, strain CHS5, active compounds read low 1.01 | S. cerevisiae deletion strains, locus YLR342W, strain FKS1 (second series), active compounds read low 0.985 | S. cerevisiae deletion strains, locus YLR342W, strain FKS1, active compounds read low 0.999 | S. cerevisiae deletion strains, locus YLR357W, strain rsc2, active compounds read low 1.01 | S. cerevisiae deletion strains, locus YLR370C, strain arc18, active compounds read low 1 | S. cerevisiae deletion strains, locus YLR371W, strain rom2, active compounds read low 1 | S. cerevisiae deletion strains, locus YLR384C, strain iki3, active compounds read low 1 | S. cerevisiae deletion strains, locus YLR418C, strain cdc73, active compounds read low 0.989 | S. cerevisiae deletion strains, locus YML016C, strain PPZ1, active compounds read low 1.01 | S. cerevisiae deletion strains, locus YML032C, strain rad52, active compounds read low 1 | S. cerevisiae deletion strains, locus YML120C, strain ndi1, active compounds read low 1 | S. cerevisiae deletion strains, locus YML124C, strain tub3, active compounds read low 0.994 | S. cerevisiae deletion strains, locus YMR058W, strain fet3, active compounds read low 1.01 | S. cerevisiae deletion strains, locus YMR078C, strain ctf18, active compounds read low 0.987 | S. cerevisiae deletion strains, locus YMR125W, strain sto1, active compounds read low 1 | S. cerevisiae deletion strains, locus YMR129W, active compounds read low 0.981 | S. cerevisiae deletion strains, locus YMR205C, strain PFK2, active compounds read low 0.982 | S. cerevisiae deletion strains, locus YMR223W, strain ubp8, active compounds read low 0.986 | S. cerevisiae deletion strains, locus YMR231W, strain pep5, active compounds read low 1 | S. cerevisiae deletion strains, locus YMR263W, strain SAP30, active compounds read low 1.01 and 0.995 | S. cerevisiae deletion strains, locus YMR307W, strain GAS1, active compounds read low 1.04 | S. cerevisiae deletion strains, locus YNL067W, strain RPL9B, active compounds read low 1.02 | S. cerevisiae deletion strains, locus YNL071W, strain lat1, active compounds read low 0.998 | S. cerevisiae deletion strains, locus YNL128W, strain TEP1, active compounds read low 1.02 | S. cerevisiae deletion strains, locus YNL153C, strain GIM3, active compounds read low 1.02 and 0.974 | S. cerevisiae deletion strains, locus YNL175C, strain NOP13, active compounds read low 1.02 | S. cerevisiae deletion strains, locus YNL183C, strain NPR1, active compounds read low 0.919 | S. cerevisiae deletion strains, locus YNL197C, strain WHI3, active compounds read low 1.02 | S. cerevisiae deletion strains, locus YNL209W, strain ssb2, active compounds read low 0.997 | S. cerevisiae deletion strains, locus YNL224C, strain SQS1, active compounds read low 1.02 | S. cerevisiae deletion strains, locus YNL233W, strain BNI4, active compounds read low 1.02 | S. cerevisiae deletion strains, locus YNL248C, strain rpa49, active compounds read low 0.994 | S. cerevisiae deletion strains, locus YNL250W, strain rad50, active compounds read low 0.985 | S. cerevisiae deletion strains, locus YNL271C, strain bni1, active compounds read low 0.981 | S. cerevisiae deletion strains, locus YNL298W, strain CLA4, active compounds read low 0.99 | S. cerevisiae deletion strains, locus YNL307C, strain MCK1, active compounds read low 0.993 | S. cerevisiae deletion strains, locus YNL322C, strain KRE1 (second series), active compounds read low 0.996 | S. cerevisiae deletion strains, locus YNL322C, strain KRE1, active compounds read low 1.02 | S. cerevisiae deletion strains, locus YNR049C, strain mso1, active compounds read low 1 | S. cerevisiae deletion strains, locus YNR052C, strain pop2, active compounds read low 0.989 | S. cerevisiae deletion strains, locus YOL006C, strain TOP1, active compounds read low 1.02 | S. cerevisiae deletion strains, locus YOL012C, strain htz1 0.782 | S. cerevisiae deletion strains, locus YOL147C, strain pex11, active compounds read low 0.991 | S. cerevisiae deletion strains, locus YOR001W, strain rrp6, active compounds read low 0.99 | S. cerevisiae deletion strains, locus YOR061W, strain CKA2, active compounds read low 1.02 | S. cerevisiae deletion strains, locus YOR069W, strain VPS5, active compounds read low 1.01 | S. cerevisiae deletion strains, locus YOR070C, strain gyp1, active compounds read low 0.999 | S. cerevisiae deletion strains, locus YOR080W, strain dia2, active compounds read low 1.01 | S. cerevisiae deletion strains, locus YOR083W, strain WHI5 (second series), active compounds read low 0.985 | S. cerevisiae deletion strains, locus YOR083W, strain WHI5, active compounds read low 0.983 | S. cerevisiae deletion strains, locus YOR106W, strain vam3, active compounds read low 0.986 | S. cerevisiae deletion strains, locus YOR136W, strain idh2, active compounds read low 0.992 | S. cerevisiae deletion strains, locus YOR144C, strain elg1, active compounds read low 0.99 | S. cerevisiae deletion strains, locus YOR184W, strain ser1, active compounds read low 0.98 | S. cerevisiae deletion strains, locus YOR231W, strain MKK1, active compounds read low 0.973 | S. cerevisiae deletion strains, locus YOR265W, strain rbl2, active compounds read low 1 | S. cerevisiae deletion strains, locus YOR270C, strain vph1, active compounds read low 0.993 | S. cerevisiae deletion strains, locus YOR290C, strain snf2, active compounds read low 0.928 | S. cerevisiae deletion strains, locus YOR316C, strain cot1, active compounds read low 0.989 | S. cerevisiae deletion strains, locus YPL051W, strain arl3, active compounds read low 0.988 | S. cerevisiae deletion strains, locus YPL055C, strain LGE1, active compounds read low 1.04 | S. cerevisiae deletion strains, locus YPL078C, strain atp4, active compounds read low 0.983 | S. cerevisiae deletion strains, locus YPL106C, strain sse1, active compounds read low 0.989 | S. cerevisiae deletion strains, locus YPL240C, strain hsp82, active compounds read low 1.01 | S. cerevisiae deletion strains, locus YPL241C, strain CIN2, active compounds read low 1.01 | S. cerevisiae deletion strains, locus YPL256C, strain CLN2, active compounds read low 0.99 | S. cerevisiae deletion strains, locus YPR119W, strain clb2, active compounds read low 0.988 | S. cerevisiae deletion strains, locus YPR141C, strain kar3, active compounds read low 0.975 | S. cerevisiae deletion strains, locus YPR163C, strain tif3, active compounds read low 0.984 | S. cerevisiae deletion strains, locus YPR167C, strain met16, active compounds read low 0.987 | S. cerevisiae deletion strains, strain wtn01, active compounds read low 0.97 | S. cerevisiae strains, strain wild type, active compounds read low 1.01

Reference: PubChem BioAssay AID1159580 (chemical genetic matrix, 2015)
